Test results from ChEMBL document CHEMBL4513146, “CO-ADD screening of Karazin Kharkiv National University (Ukraine) compounds”.
Measured potencies and affinities stand elsewhere.

What follows are compounds tested on Escherichia coli. Details: Concentration 32 ug.mL-1;; ASSAY_TEST Inhibition of Bacterial Growth; detection method Absorption (OD600); MEDIA CAMHB; plate type 384well; NBS; CORNING #3640; time 18 hr.
For `Cc1cc(C)cc(Nc2nc(C)cc3nn(CC(=O)Nc4ccc(F)cc4F)c(=O)n23)c1`, the Inhibition was -0.48%. Compound `COc1ccc(NC(=O)C(C)Sc2nnc3c(=O)n(-c4ccccc4)ccn23)cc1` (centres undefined) has an Inhibition of 4.26%. `COc1ccc(-c2cc3c4nn(CC(=O)Nc5cccc(C)c5)c(=O)n4ccn3n2)cc1` was tested, and the Inhibition was -1.93%. `Cc1c(Cl)cccc1NC(=O)CSc1nc2ccccc2n2c(C)nnc12` was tested, and the Inhibition was 3.58%. `Cc1nnc2ccc(S(=O)(=O)N(Cc3ccccc3)c3ccc(Cl)cc3)cn12` gave an Inhibition of -13.98%. With `CCCCc1ccc(NC(=O)Cn2nc3c(N4CCSCC4)nc4ccccc4n3c2=O)cc1` the Inhibition was 1.07%. With `COc1ccc(NC(=O)Cn2nc3ccc(SCc4ccc(Cl)cc4)nn3c2=O)cc1Cl` the Inhibition was -11.11%. `CCOc1ccc(-n2ccn3c(=O)n(CC(=O)Nc4ccc(Br)cc4)nc3c2=O)cc1` was tested, and the Inhibition was -1.87%. `Cc1ccc(-c2ccc3nnc(CCC(=O)NCc4ccc(C(C)C)cc4)n3n2)cc1C` showed an Inhibition of -3.19%. Work on `COc1ccccc1NC(=O)Cn1nc2c3cc(-c4ccc(C)c(C)c4)nn3ccn2c1=O` yielded an Inhibition of 2.41%. `Cc1cc2nn(CC(=O)Nc3ccc(Cl)cc3)c(=O)n2c(Nc2ccc(F)c(C)c2)n1` was tested, and the Inhibition was -2.12%. For `CC(C)Cn1c(=O)c2sccc2n2c(=O)n(Cc3ccccc3Cl)nc12`, the Inhibition was -6.09%. With `COc1ccccc1N1CCN(C(=O)Cn2nc3ccc(-c4ccccc4)nn3c2=O)CC1` the Inhibition was -1.16%. With `CC(C)Cn1c(=O)c2sccc2n2c(=O)n(Cc3cccc(Br)c3)nc12` the Inhibition was -2.43%. In the case of `COc1ccc(NC(=O)Cn2nc3c4cc(-c5ccc(C)c(C)c5)nn4ccn3c2=O)c(OC)c1`, the Inhibition is reported as -14.02%. For `CCC(C)NC(=O)Cn1nc2ccc(SCc3ccc(Cl)cc3)nn2c1=O` (centres undefined), the Inhibition was -1.43%. `COc1ccc(C)cc1NC(=O)Cn1nc2c(N3CCSCC3)nc3ccccc3n2c1=O` showed an Inhibition of 0.1%. With `Cc1ccc(NC(=O)Cn2nc3c(Sc4cccc(F)c4)nccn3c2=O)cc1F` the Inhibition was 1.14%. With `COc1ccc(-c2cc3c4nn(CC(=O)NCc5ccccc5Cl)c(=O)n4ccn3n2)cc1` the Inhibition was 0.93%. In the case of `Cc1cc(C)cc(Nc2nc(C)cc3nn(CC(=O)Nc4cc(F)cc(F)c4)c(=O)n23)c1`, the Inhibition is reported as -2.61%. `COc1cccc(-n2ccn3c(-c4ccc([N+](=O)[O-])cc4)nnc3c2=O)c1` gave an Inhibition of -8.12%. For `O=C(Cn1nc2ccc(-c3ccccc3)nn2c1=O)Nc1ccc(F)cc1`, the Inhibition was -4.86%. `Cc1ccc(-n2ccn3c(=O)n(Cc4ccccc4)nc3c2=O)cc1C` was tested, and the Inhibition was -8.73%. `Cn1c(=O)c2sccc2n2c(=O)n(Cc3cccc(Br)c3)nc12` gave an Inhibition of 0.53%. Compound `O=C(Cn1nc2c(N3CCSCC3)nc3ccccc3n2c1=O)Nc1ccc(Br)cc1` has an Inhibition of -4.32%. Compound `COc1cccc(CN(c2ccc(C)c(F)c2)S(=O)(=O)c2ccc3nncn3c2)c1` has an Inhibition of -16.33%. With `O=C(CSc1nnc2c(=O)n(Cc3ccc(F)cc3)ccn12)NCC1CCCO1` (centres undefined) the Inhibition was -3.13%. `O=C(Cn1nc2c(SCc3ccccc3)nccn2c1=O)NC1CCCC1` showed an Inhibition of 0.2%. With `O=S(=O)(c1cccn2c(SCc3c(F)cccc3Cl)nnc12)N1CCCC1` the Inhibition was 0.4%. In the case of `Cc1cc(C)cc(NC(=O)Cn2nc3ccc(SCc4ccc(Cl)cc4)nn3c2=O)c1`, the Inhibition is reported as -11.38%. In the case of `O=c1n(Cc2ccc3c(c2)OCO3)nc2c(S(=O)(=O)N3CCCCC3)cccn12`, the Inhibition is reported as 1.46%. With `CCOC(=O)c1ccccc1NC(=O)Cn1nc2c(Oc3cccc(C)c3C)nccn2c1=O` the Inhibition was -6.35%. Work on `Cc1ccc(Sc2nccn3c(=O)n(CC(=O)Nc4ccc(C)c(Cl)c4)nc23)c(C)c1` yielded an Inhibition of -6.53%. With `Cc1cc2nn(CC(=O)NC(C)C)c(=O)n2c(-c2ccc(C(F)(F)F)cc2)n1` the Inhibition was 1.53%. For `COc1ccc(-c2cc3c4nn(CC(=O)Nc5cccc(OC)c5)c(=O)n4ccn3n2)cc1`, the Inhibition was -0.95%. With `CSc1ccc(CNC(=O)Cn2nc3c(Oc4ccc(C)cc4)nccn3c2=O)cc1` the Inhibition was -5.13%. `CCOC(=O)c1ccc(NC(=O)Cn2nc3c(SCc4ccc(Cl)cc4)nccn3c2=O)cc1` was tested, and the Inhibition was -14.83%. In the case of `COc1ccc(NC(=O)c2ccc3nn(CC(=O)Nc4cccc(OC)c4)c(=O)n3c2)cc1`, the Inhibition is reported as 0.97%. `COc1cc(NC(=O)Cn2nc3ccc(-c4ccc(Cl)cc4)nn3c2=O)cc(OC)c1` showed an Inhibition of -10.38%.
